We go through 40 molecules from PubChem BioAssay (EPA / NIEHS).

Several values for one entry are separate records, joined by “and”; a condition that tells them apart may be missing. Identical values can stand only once. Activity calls are given as the source filed them. Rule for the calls: active = hit-call score of the fitted dose curve at least 0.9, where 1 is the maximum; inactive = score below 0.9.

Sequence of E-selectin (Homo sapiens) (P16581 whole entry, looked up): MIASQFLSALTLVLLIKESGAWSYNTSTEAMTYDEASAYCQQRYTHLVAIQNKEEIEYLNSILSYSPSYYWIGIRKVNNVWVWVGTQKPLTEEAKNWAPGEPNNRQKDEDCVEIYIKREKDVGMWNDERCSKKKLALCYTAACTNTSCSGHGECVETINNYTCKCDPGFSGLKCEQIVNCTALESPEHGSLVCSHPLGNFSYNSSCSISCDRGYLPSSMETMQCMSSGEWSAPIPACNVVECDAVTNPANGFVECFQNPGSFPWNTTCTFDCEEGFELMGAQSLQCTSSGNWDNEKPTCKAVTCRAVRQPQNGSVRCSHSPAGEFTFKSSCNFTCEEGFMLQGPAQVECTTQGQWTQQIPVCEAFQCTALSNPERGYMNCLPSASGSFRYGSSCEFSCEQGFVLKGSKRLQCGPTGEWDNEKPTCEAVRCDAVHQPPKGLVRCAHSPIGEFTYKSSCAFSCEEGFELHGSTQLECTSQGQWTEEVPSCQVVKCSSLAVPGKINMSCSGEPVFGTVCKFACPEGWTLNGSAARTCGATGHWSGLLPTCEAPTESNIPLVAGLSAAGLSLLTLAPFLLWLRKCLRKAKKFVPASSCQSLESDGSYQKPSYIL

Read-out in the test: E-selectin (Homo sapiens) (UniProt P16581)
In words: BSK_3C_Eselectin: BioMAP Diversity Plus: 3C Assay for Eselectin Biomarker Activity (AID 2283015). Conditions: primary human endothelial cells (HUVEC); actives raise or lower the signal. As for the experimental part:
BSK_3C is a cell-based, multiplexed-readout assay that uses umbilical vein endothelium, a human vascular primary cell, with measurements taken at 24 hours after chemical dosing in a 96-well plate.BSK_3C_Eselectin is an assay component measured in the BSK_3C assay. It measures E-selectin antibody related to regulation of gene expression using ELISA technology.Data from the assay component BSK_3C_Eselectin was analyzed into 1 assay endpoint. This assay endpoint, BSK_3C_Eselectin, was analyzed with bidirectional fitting relative to DMSO as the negative control and baseline of activity. Using a type of binding reporter, gain or loss-of-signal activity can be used to understand changes in the signaling as they relate to the gene SELE. Furthermore, this assay endpoint can be referred to as a primary readout, because this assay has produced multiple assay endpoints where this one serves a signaling function. To generalize the intended target to other relatable targets, this assay endpoint is annotated to the cell adhesion molecules intended target family, where the subfamily is selectins.
The levels of cell surface (or secreted, indicated by the prefix "s") biomarker endpoints were measured by ELISA. Overt cytotoxicity to cells in confluent adherent cultures (all systems other than the BT system) was assessed by measuring total protein levels using sulforhodamine B (SRB) staining in parallel cultures at the time of biomarker measurements, indicated as SRB endpoints. For proliferation assays for adherent cell types, individual cell types are cultured at sub-confluence and relative cell numbers quantified by SRB staining at time points optimized for each system (48 h: 3C and CASM3C systems; 72 h: BT and HDF3CGF systems; 96 h: SAg system). SRB was performed by staining cells with 0.1% SRB after fixation with 10% TCA and reading wells at 560 nm.Viability and proliferation of PBMC (T cells) was quantified by Alamar Blue reduction for the SAg and BT systems. For PBMC viability (referred to as PBMC Cytotoxicity within the assay endpoint names), cells were plated (75,000/well in a 96-well plate) and then chemical samples added for 1 h before addition of activators, SEB and TSST-1 (20 ng/mL final concentration each). Cells were incubated for 90 h. Then, Alamar Blue (20 uL/well) (Invitrogen, Cat DAL1100) was added for 6 h, and the plates were read with a fluorescence microplate reader at 546/580 nm (excitation/emission). For PBMC proliferation, cells were plated and activated as above but incubated for only 16 h prior to addition of Alamar Blue. Plates were read after 6 h.
For the molecule `COc1ccc(C(=O)/C(Br)=C\C(=O)O)cc1`, the concentration at half-maximal activity (AC50) is 15.2 µM (active) and 20 µM (active).

Take `CC(C)c1cccc(C(C)C)c1N`: the outcome was inactive.

`c1ccc2c(c1)[nH]c1ccccc12`: the outcome was inactive. Regarding `Oc1ccccc1Cc1ccccc1O`, the outcome was inactive. The same measure, in the same setting: under `O=C(Cl)c1c(Cl)c(Cl)c(C(=O)Cl)c(Cl)c1Cl` stands “inactive”. Consider `c1ccc(Nc2cccc3ccccc23)cc1`, for which the AC50 was 31.5 µM (active) and 31.6 µM (active). Turning to `CC1(C)CC(O)CC(C)(C)N1[O]`, the AC50 was 0.0621 µM (active).

As for `Cc1c(O)cccc1O`, the outcome was inactive. On the same count and under the same terms, under `Fc1ccc(Br)cc1` stands “inactive”. Same read-out and setting: under `C=CCCCCCCCCC=O` stands “inactive”; under `COc1ccc(C(=O)c2ccccc2)c(O)c1`, “inactive”; under `O=C(Oc1ccccc1)c1ccccc1C(=O)Oc1ccccc1`, “inactive”. Still for that read-out and setting: next, `CCNc1nc(NC(C)(C)C)nc(OC)n1`: “inactive”; `Oc1ccc(/C=C/c2cc(O)cc(O)c2)cc1`: “inactive”.

In the case of `CC/C=C\C/C=C\C/C=C\CCCCCCCC(=O)OC`, the AC50 is 19.2 µM (active). As for `CCCCCCC=O`, the outcome was inactive.

Take `CC(CCC(=O)O)(c1ccc(O)cc1)c1ccc(O)cc1`: the result was inactive.

On to `O=C(O)C(F)(F)C(F)(F)C(F)(F)C(F)(F)C(=O)O`, for which the result was inactive. As to `CCCC(C)C(=O)OCC` (stereo not given), the result was inactive. For the molecule `Oc1c(Cl)cc(Cl)c(Cl)c1Cl`, the AC50 was 27.7 µM (active). Regarding `Clc1cc(Cl)c(Cl)c(Cl)c1Cl`, the result was inactive.

`CCOC(=O)/C=C\C(=O)OCC`: the outcome was inactive. In the case of `O=C1CCCCCCCCCCCN1`, the result was inactive. On the same count and under the same terms, under `C[N+](C)(C)CCCNS(=O)(=O)C(F)(F)C(F)(F)C(F)(F)C(F)(F)C(F)(F)C(F)(F)C(F)(F)C(F)(F)F` stands “inactive”. Regarding `c1ccc2sc(SSN3CCOCC3)nc2c1`, the AC50 was 11.8 µM (active). Regarding `Nc1ccc(C(=O)O)cc1`, the result was inactive.

Take `Nc1nc(N)nc(-c2ccccc2)n1`: the result was inactive. Still for that read-out and setting: under `CCCCCCOC(=O)CCCCC(=O)OCCCCCC` stands “inactive”. `C=CC(=O)OCCCCCCOC(=O)C=C`: the AC50 was 6.59 µM (active).

On to `C=C(C)C(=O)OCCCCCCCCCCCC`, for which the outcome was inactive. Same read-out and setting: next, `CC(C)C(=O)OCCc1ccccc1`: “inactive”. `CC/C=C\CCOC(=O)c1ccccc1O`: the AC50 is 32.9 µM (active).

Turning to `CC(C)CCCCCOC(=O)CS`, the outcome was inactive.

In the case of `CCOC(=O)C1=NN(c2ccc(Cl)cc2Cl)C(C)(C(=O)OCC)C1` (stereo not given), the result was inactive. The same measure, in the same setting: next, `CC=C(C)C(C)=O`: “inactive”; `CC(C)[N+](C)(CCOC(=O)C1c2ccccc2Oc2ccccc21)C(C)C`: “inactive”. With `CC1=CC=C(C(C)C)CC1`, the outcome was inactive. On to `CCN1CN(CC)CN(CC)C1`, for which the result was inactive. On the same count and under the same terms, under `CCCCC1C(=O)N(c2ccccc2)N(c2ccccc2)C1=O` stands “inactive”; under `CCCCCCCCC(CO)CCCCCC` (stereo not given), “inactive”.

As usually defined, the AC50 is the midpoint of the concentration-response curve, whichever way the signal moves.
